Compound activity (PubChem BioAssay)
Compounds with a hit are over-represented: about 2.4% of the library has one in this group of screens.
ADAM10 inh – inhibits human ADAM10 | O14672 | recombinant ADAM10, EDANS/DABCYL FRET peptide cleavage, 3 h | inhibition, % at 7 µM | 370,000 tested, 0.62% active | AID 720582;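 active means inhibition above a per-campaign cutoff equal to the mean of compounds falling between control-based bounds plus 3 SD, cut at about 20% in these data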;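 further: 0% = DMSO wells while the 100% control is not disclosed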
ADAM17 inh – inhibits human ADAM17; recombinant ADAM17, EDANS/DABCYL FRET peptide cleavage; AID 720648; 370,000 tested, 0.83% active; P78536; inhibition, % at 6.95 µM;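 active means inhibition above the mean of compounds lying between control limits plus 3 SD, set per campaign, cut at about 8.5% in these data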;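 further: 0% = DMSO-only wells as the low control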
A3G deaminase – APOBEC3G (human) deaminase inhibition. recombinant A3G, ssDNA deamination FAM/TAMRA fluorescence. inhibition, % at 20 µM. 330,000 tested, 0.28% active. AID 493012;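 active means inhibition of at least 40% at 20 µM, with no more than 30% in the related APOBEC3A deaminase screen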;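 further: plate controls were DMSO wells with A3G for no effect and wells lacking A3G enzyme for full effect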
Target sequence (Q9HC16 whole entry, looked up): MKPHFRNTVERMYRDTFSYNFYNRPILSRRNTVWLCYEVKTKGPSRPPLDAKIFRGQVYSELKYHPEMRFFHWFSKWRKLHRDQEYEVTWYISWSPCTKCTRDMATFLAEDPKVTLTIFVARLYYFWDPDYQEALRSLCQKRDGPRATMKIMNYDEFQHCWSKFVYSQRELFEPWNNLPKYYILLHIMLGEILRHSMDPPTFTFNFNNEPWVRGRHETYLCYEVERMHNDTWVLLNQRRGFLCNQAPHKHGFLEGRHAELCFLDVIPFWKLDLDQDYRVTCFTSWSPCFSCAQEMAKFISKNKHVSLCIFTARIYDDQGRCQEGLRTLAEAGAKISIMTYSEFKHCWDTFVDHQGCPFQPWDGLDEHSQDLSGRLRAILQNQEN
NRP1-CendR mod – NRP-1/CendR interaction modulation; O14786; FAM-RPARPAR peptide binding to NRP-1, fluorescence polarization; inhibition, % at 25 µM; 360,000 tested, 0.85% active;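 active means inhibition or corrected inhibition above about 18%, plus a signal ratio from 0.5 to 1.5, limit read from the data, passing the limit was not always enough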
APOBEC3A inh – human APOBEC3A DNA deaminase inhibition | recombinant A3A, FAM/TAMRA ssDNA deamination fluorescence | inhibition, % at 20 µM | 330,000 tested, 0.41% active | P31941 | AID 493011;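 active means at least 40% inhibition at 20 µM here, with at most 30% in a related deaminase screen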;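 further: plate controls were A3A with DMSO for no effect and wells lacking A3A enzyme for full effect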
Starred values were filed as active, the others as inactive; / = no result given.

SMILES	ADAM10 inh	ADAM17 inh	A3G deaminase	NRP1-CendR mod	APOBEC3A inh
COc1ccc(NC(=O)C(C)Sc2ccccc2)cc1 (stereo not given)	9	0	5	42*	27
COC(=O)[C@@H]1[C@H](O[Si](C)(C)C(C)(C)C)C2OC2C[C@H]1S(=O)(=O)c1ccccc1 (stereo not given in full)	8	2	/	/	/
CC1(OC(=O)CCc2ccccc2)C(=O)C=C2C=C3CCCN3C=C2C1=O (stereo not given)	-8	-4	27	48*	40
Cc1ccsc1C(=O)OCC(=O)NC1CCCC1	-5	1	2	21*	0
O=c1c2ccccc2nnn1Cc1ccco1	-6	0	/	/	/
Cc1nc2sc(C(c3ccco3)N3CC(C)OC(C)C3)c(O)n2n1 (stereo not given)	-1	-6	-8	19*	-8
CCOC(=O)c1c(C)[nH]c(C)c1C(=O)CSc1nc2ccccc2c(=O)n1-c1ccc(C)cc1	7	4	1	-12	3
C[C@@H]1CN(c2ccc(N3CCN(C(=O)OC(C)(C)C)C[C@@H]3C)cc2C#N)C[C@H](C)O1	-85	-8	/	/	/
Clc1nc(-c2ccccn2)nc2scc(-c3ccccc3)c12	-46	-18	-1	30*	0
CC(=O)c1ccc(S(=O)(=O)Oc2ccc(-c3ccc(C(=O)O)cc3)cc2)cc1	4	1	-15	26*	1
CC1CCCC(NC(=O)CSc2ccc(F)cc2)C1C (stereo not given)	3	-1	-6	8	0
c1ccc2c(c1)Nc1cc3ccccc3cc1S2	-27	-11	-15	-3	-4
Cc1ccc(-c2c(C(=O)NCC(C)C)oc(=O)c3ccccc23)cc1	-6	-1	/	/	/
Cc1c(S(=O)(=O)N2CCCC(C(=O)O)C2)cnn1C (stereo not given)	0	1	-8	22*	-4
CCCCn1nnnc1C(c1cc2ccccc2o1)N1CCN(c2c(C)cccc2C)CC1 (stereo not given)	-6	-5	/	26*	/
CCOC(=O)C1=NOC(C(C)=O)(C(=O)Nc2cc(C)cc(C)c2)C1 (stereo not given)	0	-1	/	/	/
C=CC[C@@H](CC(=O)N[C@H](CO)Cc1ccccc1)C(=O)N[C@H](COC(=O)[C@@H](CC=C)CC(=O)OC(C)(C)C)Cc1c[nH]c2ccccc12	12	7	-6	27*	-3
COC(=O)CCC(=O)Nc1cccc2c(NC(=O)CCC(=O)OC)cccc12	-8	-8	-5	21*	-2
CCOc1ccc(-n2c(SC/C=C/c3ccccc3)nnc2-c2cccs2)cc1	15	7	/	/	/
NC(Cc1ccc(Cl)cc1)c1csc(Nc2ccc(S(N)(=O)=O)cc2)n1 (stereo not given)	-18	-1	/	-7	/
O=C(CSc1nnc(Cc2ccccc2)n1Cc1ccccc1)NCc1ccco1	13	-2	-7	30*	-5
C=CCn1nc(-c2ccccc2)cc1C(=O)OCC	3	1	-4	28*	-3
Cc1nn(-c2ccccc2)c(C)c1C(=O)OCC(=O)Nc1ccccc1	-4	1	-5	26*	-3
COc1cccc(C(=O)O/N=C(\N)c2ccc([N+](=O)[O-])cc2)c1OC	-3	-3	-3	25*	-2
O=S(=O)(NCc1csc(-c2cccs2)n1)c1cccs1	-29	-13	-9	35*	-2
SMILES	ADAM10 inh	ADAM17 inh	A3G deaminase	NRP1-CendR mod	APOBEC3A inh
C[C@@H]1C(=O)N2N=Cc3cc4ccccc4cc3[C@H]2N2N=Cc3cc4ccccc4cc3[C@@H]12	-10	-5	/	/	/
COc1ccc(-c2cc(NC(=O)Cc3c[nH]c4ccccc34)ccc2Nc2cccnc2)cc1F	-3	-2	/	/	/
O=C(C[n+]1ccccc1)N/N=C/c1ccccc1Cl	-5	-3	-2	26*	1
COc1ccc(N)c2c1C(=O)c1ccccc1C2=O	-1	-2	/	2	/
CC(C)c1c(C(=O)N/N=C/c2ccoc2)nnn1-c1nonc1N	0	4	0	6	-1
NS(=O)(=O)c1ccc(CNC(=S)NCc2ccc(F)cc2)cc1	4	3	8	25*	1
Cc1cccc(C)c1OCCN1CCCC1	-2	0	-8	28*	-7
